Screens (PubChem)
p53ts 39C kill = p53ts cell cytotoxicity, nonpermissive temperature | H1299-p53A138V viability at 39C, ATP luminescence, 24 h | Potency, µM (highest dose often 46.1 µM), hits mostly cytotoxic | hit rate 1.5% among 130,000; note: nearly all actives have a fitted effect of over 55% in size
Tau fil binding = binders of human tau filaments. P10636. recombinant tau filaments, thioflavin S fluorescence, 15 h; filaments grown with octadecylsulfate alongside compound. Potency, µM (highest dose often 57.1 µM). hit rate 2% among 71,000. AID 596;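 note: actives lower thioflavin S fluorescence by blocking filaments or displacing dye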
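Recombinant tau protein (human, 1 uM final) plus 30 uM ODS in HEPES pH 7.4 with NaCl, DTT and thioflavine S. Compound present from the start; fluorescence at 510 nm after 15 h, 37 C.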
YjeE inh = YjeE (TsaE) inhibition, E. coli. P0AF67. purified YjeE enzyme, qHTS inhibition assay. Potency, µM. hit rate 0.05% among 71,000. AID 605
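Purified YjeE (10 uM) with BODIPY Texas Red-labeled ADP probe (2 uM); compounds pin-transferred, 15 min at room temperature. Binding inhibition read as decreased fluorescence polarization; ADP titration as control.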
p53ts 32C kill = kills p53ts cells at the permissive temperature; H1299-p53A138V at 32C, ATP luminescence viability, 24 h; Potency, µM (doses to about 46.1 µM), most hits filed as cytotoxic; hit rate 0.93% among 130,000; AID 924; note: nearly all actives have a fitted effect of over 55% in size
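Cells: H1299 p53ts (A138V), 600/well, pre-incubated 16–30 h at 37C. Cpd up to 46 uM, 24 h, 32C. Readout: ATPlite luminescence, 20 min RT. Normalization: DMSO vs tamoxifen 100 uM. AC50 by Hill equation.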
ERK AVP inh = inhibitors of vasopressin-stimulated ERK signaling pathway; Potency, µM (doses to about 57.5 µM), hits mostly inhibitors; hit rate 0.99% among 72,000; HEK293-V1b, vasopressin-stimulated pERK AlphaScreen; AID 995; note: nearly all actives have a fitted effect of over 55% in size
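Overnight-seeded V1b-HEK293 cells in 1% FBS got compound, then vasopressin (25 nM final, 5 min, 37C), then lysis buffer. AlphaScreen detection of phospho-ERK; activity normalized to basal and full-stimulation controls.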
DNA Pol III inh = blocks replication by bacterial DNA polymerase III holoenzyme; reconstituted DNA polymerase III holoenzyme replication, biochemical; Potency, µM (titrated, usually from 57.1 µM); hit rate 0.25% among 71,000; AID 603
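Reconstituted *E. coli* holoenzyme (0.35 nM Pol III, 1 nM beta, 154 nM SSB, 2 nM primase) was preincubated with compound for 15 min at RT. Synthesis on 1.4 nM ssM13Gori ran 35 min, then was stopped with PicoGreen/EDTA and read as dsDNA fluorescence.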
Each line names hits and unclear results; the compound was inactive in the other large screens. In the library only some 3.2% were active in any assay of this set; here they are far more common. Calls come from the whole dose curve; as a rule, active = well fitted curve in the direction sought with a large enough effect; inconclusive = small, poorly fitted or top-dose-only effect, or another doubt; inactive = no such curve, though single readings can be large; an effect the other way counts as inactive or inconclusive.

Cc1ccc(Sc2ccc(N3CCCC(C(=O)Nc4ccc(Br)cc4)C3)nn2)cc1 (stereo not given)	none (no result: Tau fil binding, YjeE inh, ERK AVP inh, DNA Pol III inh)
CC(C)(C)C(=O)Nc1ccc(-c2nc3ccccc3s2)cc1	p53ts 39C kill 0.316µM, p53ts 32C kill 0.316µM (no result: Tau fil binding, YjeE inh, ERK AVP inh, DNA Pol III inh)
CCCn1c(C)cc(C(=O)CN2C(=O)c3ccccc3C2=O)c1C	none
Cc1ccc(-c2cc(C(=O)N3CCN(c4ncccn4)CC3)c3ccccc3n2)cc1	p53ts 39C kill 12.6µM, p53ts 32C kill 12.6µM
CS(=O)(=O)c1nc(-c2ccccc2)cc(C(F)(F)F)n1	p53ts 39C kill inconclusive, p53ts 32C kill 6.3µM
Nc1ccc2ncccc2c1	p53ts 39C kill 3.2µM, p53ts 32C kill inconclusive
Cc1cc(C(=O)CN2C(=O)c3ccccc3S2(=O)=O)c(C)n1-c1ccccc1	p53ts 39C kill 7.94µM, p53ts 32C kill 12.6µM
COc1ccccc1CCn1c(=O)c(-c2ccc(Cl)cc2)nc2cncnc21	Tau fil binding 13µM, ERK AVP inh inconclusive
C=CCn1c(N)c(-c2nc3ccccc3n2C)sc1=S	Tau fil binding 16µM, ERK AVP inh inconclusive
CCc1ccc(Sc2cc(C(=O)NCc3ccccc3OC)c3ccccc3n2)cc1	p53ts 39C kill inconclusive (no result: Tau fil binding, YjeE inh, ERK AVP inh, DNA Pol III inh)
N/C(CSc1nc(-c2ccccc2)c(-c2ccccc2)o1)=N\O	ERK AVP inh 31.6µM
c1ccc2cc(OCc3nc4ccccc4[nH]3)ccc2c1	p53ts 39C kill 12.6µM, p53ts 32C kill 10µM (no result: Tau fil binding, YjeE inh, ERK AVP inh, DNA Pol III inh)
Nc1nc(Nc2ccccc2)nc2ccccc12	p53ts 39C kill 2.5µM, p53ts 32C kill 4µM, ERK AVP inh 13µM
O=C(Nc1ccc(N2CCOCC2)c(Cl)c1)c1ccco1	p53ts 39C kill 15.8µM, p53ts 32C kill 12.6µM
Cc1[nH]n(-c2ccccc2)c(=O)c1/C=N\NC(=O)C1COc2ccccc2O1 (stereo not given)	p53ts 39C kill 14µM (no result: Tau fil binding, YjeE inh, p53ts 32C kill, ERK AVP inh, DNA Pol III inh)
CCc1c(C)sc2c1CCN(C(=O)Nc1ccc(F)c(Cl)c1)C2c1ccc(F)cc1 (stereo not given)	none (no result: Tau fil binding, YjeE inh, ERK AVP inh, DNA Pol III inh)
O=S(=O)(O)c1cc(S(=O)(=O)O)c2c(N=Nc3cccc4ccccc34)c(O)ccc2c1	Tau fil binding 3.98µM, ERK AVP inh inconclusive
Cc1cc(=O)n2nc(N3CCC(C(=O)NCc4ccccc4F)CC3)sc2n1	none (no result: Tau fil binding, YjeE inh, ERK AVP inh, DNA Pol III inh)
COc1ccc(-c2nc3cnc(N4CCNCC4)nc3n(Cc3cccc(OC)c3)c2=O)cc1	p53ts 39C kill inconclusive
CCOC(=O)c1c(C)[nH]c(CCC(=O)NCc2ccc(CC)cc2)c1C	none (no result: Tau fil binding, YjeE inh, ERK AVP inh, DNA Pol III inh)
CC(=O)c1sc(Nc2nc3ccc(F)cc3s2)nc1C	p53ts 39C kill inconclusive, p53ts 32C kill 20µM
COc1ccccc1CN1COc2ccc3c(C)cc(=O)oc3c2C1	none (no result: Tau fil binding, YjeE inh, ERK AVP inh, DNA Pol III inh)
Cc1cccc(N2CCN(Cc3cc(=O)oc4cc(C)ccc34)CC2C)c1 (stereo not given)	none (no result: Tau fil binding, YjeE inh, ERK AVP inh, DNA Pol III inh)
COc1ccccc1OCc1nc2ccccc2[nH]1	none
COc1ccc(CCNc2nc(C)nc3c2oc2ccccc23)cc1OC	p53ts 32C kill inconclusive, ERK AVP inh 12.6µM
C=CCN1C(=O)CS/C1=C(\C#N)S(=O)(=O)c1ccc(C)cc1	Tau fil binding 16µM, ERK AVP inh inconclusive
CC1=CC(=O)c2ccccc2C1=O	p53ts 39C kill inconclusive, Tau fil binding inconclusive, p53ts 32C kill 25.1µM
CCn1c(=O)c2sccc2n2c(CCCC(=O)N3CCN(c4ccc(OC)cc4)CC3)nnc12	none (no result: Tau fil binding, YjeE inh, ERK AVP inh, DNA Pol III inh)
CCn1c(=O)n(-c2ccc(F)cc2)c(=O)c2sc3ccccc3c21	none (no result: Tau fil binding, YjeE inh, ERK AVP inh, DNA Pol III inh)
COCCCNC(=O)c1ccc(-c2nc(CS(=O)(=O)c3ccc(C)cc3)c(C)o2)cc1	none (no result: Tau fil binding, YjeE inh, ERK AVP inh, DNA Pol III inh)
CCOC(=O)c1ccc(N2C(=O)c3[nH]nc(-c4ccccc4)c3C2c2cccs2)cc1 (stereo not given)	p53ts 39C kill inconclusive (no result: Tau fil binding, YjeE inh, ERK AVP inh, DNA Pol III inh)
Cn1c(C(=O)N2CCCC(C(=O)NCCc3ccccc3)C2)cc2sccc21 (stereo not given)	ERK AVP inh inconclusive
COc1ccc(N2CCN(c3ncnc4onc(C)c34)CC2)cc1	none (no result: Tau fil binding, YjeE inh, ERK AVP inh, DNA Pol III inh)
NCCSc1nc(-c2ccccc2)c(-c2ccccc2)o1	none
